Our source for the binding signal values is paper PMC7862700, “An all-to-all approach to the identification of sequence-specific readers for epigenetic DNA modifications on cytosine”.

Experiment in all cases: DAPPL (digital affinity profiling via proximity ligation, sequencing); 10 mM Tris-HCl pH 7.5, 50 mM NaCl, 1 mM DTT, 4% glycerol, room temperature, 30 min; GST-TFs on glutathione beads, 16-mer random dsDNA library, 0.1% formaldehyde crosslink after washing; high values mean tight binding
What all share (settings): protein: recombinant; tags: N-terminal GST; dsDNA, one strand shown

Assay [1] addresses T1, FLI1 (Homo sapiens, UniProt Q01543 1-452).
T1 sequence: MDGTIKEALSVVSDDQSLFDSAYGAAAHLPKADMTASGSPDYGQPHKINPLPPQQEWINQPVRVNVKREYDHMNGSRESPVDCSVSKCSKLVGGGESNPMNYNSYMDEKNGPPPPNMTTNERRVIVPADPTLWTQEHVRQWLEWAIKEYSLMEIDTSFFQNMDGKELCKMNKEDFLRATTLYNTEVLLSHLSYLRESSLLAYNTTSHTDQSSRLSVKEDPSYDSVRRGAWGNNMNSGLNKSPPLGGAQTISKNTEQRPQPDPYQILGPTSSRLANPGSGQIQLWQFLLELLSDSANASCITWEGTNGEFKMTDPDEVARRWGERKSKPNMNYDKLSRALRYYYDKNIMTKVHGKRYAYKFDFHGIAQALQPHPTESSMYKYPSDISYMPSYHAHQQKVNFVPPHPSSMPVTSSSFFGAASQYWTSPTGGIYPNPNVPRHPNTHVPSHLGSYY
A digest of the protocol: (§1)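 Binding signal is given per hexamer as its read frequency for a factor divided by its frequency in the tag-only sample. GST-fused human transcription factors were expressed in yeast, captured on glutathione beads, barcoded with DNA and pooled with that sample, then incubated with 200 nmole of a 16-mer random double-stranded DNA library in Tris/NaCl/DTT/glycerol buffer for 30 min at room temperature. The pools were then washed, crosslinked, proximity-ligated, amplified by PCR and sequenced on an Illumina NextSeq500.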

For assay [2], the target named is T2, ELK1 (Homo sapiens, UniProt P19419 1-428).
T2 sequence: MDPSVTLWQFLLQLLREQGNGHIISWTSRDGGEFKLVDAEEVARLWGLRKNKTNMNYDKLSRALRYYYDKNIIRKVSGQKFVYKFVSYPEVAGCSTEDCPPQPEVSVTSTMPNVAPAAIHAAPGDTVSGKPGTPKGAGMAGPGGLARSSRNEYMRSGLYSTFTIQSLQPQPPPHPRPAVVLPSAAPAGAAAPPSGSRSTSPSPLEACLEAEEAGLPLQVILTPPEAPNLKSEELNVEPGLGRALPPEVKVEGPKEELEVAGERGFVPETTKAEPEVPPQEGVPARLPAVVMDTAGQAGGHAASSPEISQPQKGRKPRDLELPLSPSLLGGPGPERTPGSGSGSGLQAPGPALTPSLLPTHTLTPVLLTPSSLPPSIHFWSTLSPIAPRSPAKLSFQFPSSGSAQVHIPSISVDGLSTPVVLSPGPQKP
A digest of the protocol: as §1

In assay [3] the target is T3, GABPA (Homo sapiens, UniProt Q06546 1-454).
T3 sequence: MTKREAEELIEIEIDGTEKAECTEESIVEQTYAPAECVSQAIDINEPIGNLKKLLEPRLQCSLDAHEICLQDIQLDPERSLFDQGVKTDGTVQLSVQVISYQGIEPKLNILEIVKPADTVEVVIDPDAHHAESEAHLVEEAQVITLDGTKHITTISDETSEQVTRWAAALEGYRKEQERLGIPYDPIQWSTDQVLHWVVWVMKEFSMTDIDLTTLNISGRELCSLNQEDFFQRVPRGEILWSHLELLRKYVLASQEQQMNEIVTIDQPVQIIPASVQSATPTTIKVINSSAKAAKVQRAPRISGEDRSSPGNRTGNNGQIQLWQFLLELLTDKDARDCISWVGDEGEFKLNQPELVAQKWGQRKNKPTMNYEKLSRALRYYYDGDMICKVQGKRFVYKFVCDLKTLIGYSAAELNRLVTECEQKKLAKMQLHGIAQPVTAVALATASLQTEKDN
The essentials: as §1

Assay [4] has as its target T4, ERG (Homo sapiens, UniProt P11308 1-479).
T4 sequence: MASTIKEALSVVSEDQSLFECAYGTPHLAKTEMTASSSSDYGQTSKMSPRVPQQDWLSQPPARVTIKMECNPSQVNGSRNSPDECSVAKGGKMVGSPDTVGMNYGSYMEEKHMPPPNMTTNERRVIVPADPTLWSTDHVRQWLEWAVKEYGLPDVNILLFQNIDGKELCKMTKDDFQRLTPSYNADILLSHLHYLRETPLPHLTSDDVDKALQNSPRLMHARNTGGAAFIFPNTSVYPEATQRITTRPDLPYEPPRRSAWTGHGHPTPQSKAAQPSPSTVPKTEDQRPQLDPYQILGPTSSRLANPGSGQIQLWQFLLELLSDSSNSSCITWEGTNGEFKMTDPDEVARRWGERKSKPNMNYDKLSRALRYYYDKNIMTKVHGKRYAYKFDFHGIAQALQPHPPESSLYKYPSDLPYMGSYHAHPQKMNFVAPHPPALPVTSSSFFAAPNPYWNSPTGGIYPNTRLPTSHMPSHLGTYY
The essentials: as §1

Assay [5] concerns the target ELF1 (Homo sapiens, UniProt P32519 1-619). The essentials: as §1
For assay [6], the target named is T5, EHF (Homo sapiens, UniProt Q9NZC4 1-300).
T5 sequence: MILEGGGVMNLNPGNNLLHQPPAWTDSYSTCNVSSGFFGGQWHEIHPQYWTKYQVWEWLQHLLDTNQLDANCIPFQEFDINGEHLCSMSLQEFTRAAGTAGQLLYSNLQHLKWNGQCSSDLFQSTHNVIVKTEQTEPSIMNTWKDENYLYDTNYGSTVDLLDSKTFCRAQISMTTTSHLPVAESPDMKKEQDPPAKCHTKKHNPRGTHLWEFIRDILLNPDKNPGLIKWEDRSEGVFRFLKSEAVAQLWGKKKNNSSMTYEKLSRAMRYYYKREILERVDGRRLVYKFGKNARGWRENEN
The essentials:
as §1

Assay [7] addresses SPI1 (Homo sapiens, UniProt P17947 1-270). A digest of the protocol:
as §1

Assay [8] concerns the target SPIB (Homo sapiens, UniProt Q01892 1-262). A digest of the protocol: as §1
Assay [9] deals with T6, ELK3 (Homo sapiens, UniProt P41970 1-407).
T6 sequence: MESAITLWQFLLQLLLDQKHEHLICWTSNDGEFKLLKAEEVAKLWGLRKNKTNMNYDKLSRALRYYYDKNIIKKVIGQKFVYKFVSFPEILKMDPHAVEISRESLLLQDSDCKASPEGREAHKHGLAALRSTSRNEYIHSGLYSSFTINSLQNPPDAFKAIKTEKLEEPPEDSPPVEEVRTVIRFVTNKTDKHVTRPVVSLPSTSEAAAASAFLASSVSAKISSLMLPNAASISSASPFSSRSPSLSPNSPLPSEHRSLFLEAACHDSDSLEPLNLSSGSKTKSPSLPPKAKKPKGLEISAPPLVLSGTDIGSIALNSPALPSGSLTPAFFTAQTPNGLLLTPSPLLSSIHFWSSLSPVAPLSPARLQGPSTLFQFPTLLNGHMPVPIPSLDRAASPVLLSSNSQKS
The essentials: as §1

SPIB, sequence (Q01892 whole entry): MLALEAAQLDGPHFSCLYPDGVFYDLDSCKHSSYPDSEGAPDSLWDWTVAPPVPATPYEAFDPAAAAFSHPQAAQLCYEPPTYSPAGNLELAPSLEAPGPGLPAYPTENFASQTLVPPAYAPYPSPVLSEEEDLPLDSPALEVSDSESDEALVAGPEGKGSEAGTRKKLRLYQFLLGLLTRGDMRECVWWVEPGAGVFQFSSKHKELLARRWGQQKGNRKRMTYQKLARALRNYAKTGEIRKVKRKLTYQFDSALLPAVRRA
ELF1, sequence (P32519 whole entry): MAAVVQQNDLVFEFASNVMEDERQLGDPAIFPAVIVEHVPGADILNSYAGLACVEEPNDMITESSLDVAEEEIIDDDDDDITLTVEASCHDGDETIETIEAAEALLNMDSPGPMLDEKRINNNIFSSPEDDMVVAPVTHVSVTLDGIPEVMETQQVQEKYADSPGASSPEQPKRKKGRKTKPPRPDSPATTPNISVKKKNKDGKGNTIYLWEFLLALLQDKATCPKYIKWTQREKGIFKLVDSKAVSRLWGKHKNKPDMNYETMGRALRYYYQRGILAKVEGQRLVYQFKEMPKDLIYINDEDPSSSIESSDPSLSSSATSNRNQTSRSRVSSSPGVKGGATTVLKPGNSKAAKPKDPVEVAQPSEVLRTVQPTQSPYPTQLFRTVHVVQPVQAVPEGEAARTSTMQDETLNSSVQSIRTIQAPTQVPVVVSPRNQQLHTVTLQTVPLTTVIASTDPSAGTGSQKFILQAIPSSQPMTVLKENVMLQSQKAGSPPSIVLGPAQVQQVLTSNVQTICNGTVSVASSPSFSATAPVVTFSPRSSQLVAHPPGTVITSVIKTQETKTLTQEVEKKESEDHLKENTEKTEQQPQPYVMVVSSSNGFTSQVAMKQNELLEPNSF

CAAAAA: the binding signal in assay [1] was 1.14 fold enrichment (6-mer frequency, TF over GST control); in assay [2], 1.04 fold enrichment (6-mer frequency, TF over GST control); in [3], 1.16 fold enrichment (6-mer frequency, TF over GST control); in assay [4], 1.07 fold enrichment (6-mer frequency, TF over GST control); in assay [5], 1.16 fold enrichment (6-mer frequency, TF over GST control); in [6] it was 1.2 fold enrichment (6-mer frequency, TF over GST control). The binding signal in assay [7] was 1.32 fold enrichment (6-mer frequency, TF over GST control); in assay [8], 1.19 fold enrichment (6-mer frequency, TF over GST control); in assay [9], 1.17 fold enrichment (6-mer frequency, TF over GST control).

On to ACCCTA, for which the binding signal in [1] is 1.19 fold enrichment (6-mer frequency, TF over GST control); in assay [2], 1.36 fold enrichment (6-mer frequency, TF over GST control); in assay [3] it was 1.25 fold enrichment (6-mer frequency, TF over GST control); in assay [4], 1.18 fold enrichment (6-mer frequency, TF over GST control); in assay [5] it was 1.32 fold enrichment (6-mer frequency, TF over GST control); in assay [6], 1.09 fold enrichment (6-mer frequency, TF over GST control). Besides, the binding signal was 1.19 fold enrichment (6-mer frequency, TF over GST control) in assay [7]; 1.16 fold enrichment (6-mer frequency, TF over GST control) in assay [8]; 1.29 fold enrichment (6-mer frequency, TF over GST control) in [9].

Turning to TAAAGT, the binding signal in [1] is 1.22 fold enrichment (6-mer frequency, TF over GST control); in assay [2] it was 1.14 fold enrichment (6-mer frequency, TF over GST control); in assay [3], 1.24 fold enrichment (6-mer frequency, TF over GST control); in assay [4], 1.17 fold enrichment (6-mer frequency, TF over GST control); in [5], 1.18 fold enrichment (6-mer frequency, TF over GST control); in assay [6] it was 1.18 fold enrichment (6-mer frequency, TF over GST control). Moreover, the binding signal in assay [7] was 1.21 fold enrichment (6-mer frequency, TF over GST control); in assay [8], 1.11 fold enrichment (6-mer frequency, TF over GST control); in assay [9] it was 1.38 fold enrichment (6-mer frequency, TF over GST control).

On to CTCCGG, for which the binding signal in assay [1] is 1.45 fold enrichment (6-mer frequency, TF over GST control); in assay [2] it was 1.58 fold enrichment (6-mer frequency, TF over GST control); in [3], 1.68 fold enrichment (6-mer frequency, TF over GST control); in [4] it was 1.64 fold enrichment (6-mer frequency, TF over GST control); in assay [5], 1.52 fold enrichment (6-mer frequency, TF over GST control); in assay [6], 1.58 fold enrichment (6-mer frequency, TF over GST control). The binding signal in assay [7] was 1.43 fold enrichment (6-mer frequency, TF over GST control); in [8], 1.54 fold enrichment (6-mer frequency, TF over GST control); in [9] it was 1.6 fold enrichment (6-mer frequency, TF over GST control).

Consider TATTGT, for which the binding signal in assay [1] is 1.27 fold enrichment (6-mer frequency, TF over GST control); in [2], 1.32 fold enrichment (6-mer frequency, TF over GST control); in [3] it was 1.29 fold enrichment (6-mer frequency, TF over GST control); in [4], 1.3 fold enrichment (6-mer frequency, TF over GST control); in assay [5], 1.28 fold enrichment (6-mer frequency, TF over GST control); in [6], 1.23 fold enrichment (6-mer frequency, TF over GST control). Also, the binding signal is 1.19 fold enrichment (6-mer frequency, TF over GST control) in assay [7]; 1.28 fold enrichment (6-mer frequency, TF over GST control) in assay [8]; 1.53 fold enrichment (6-mer frequency, TF over GST control) in assay [9].

Turning to TTTAAC, the binding signal in assay [1] is 1.18 fold enrichment (6-mer frequency, TF over GST control); in assay [2], 1.16 fold enrichment (6-mer frequency, TF over GST control); in assay [3], 1.08 fold enrichment (6-mer frequency, TF over GST control); in assay [4] it was 1.13 fold enrichment (6-mer frequency, TF over GST control); in assay [5], 1.21 fold enrichment (6-mer frequency, TF over GST control); in assay [6], 1.1 fold enrichment (6-mer frequency, TF over GST control). Further, the binding signal is 1.19 fold enrichment (6-mer frequency, TF over GST control) in assay [7]; 1.14 fold enrichment (6-mer frequency, TF over GST control) in assay [8]; 1.21 fold enrichment (6-mer frequency, TF over GST control) in assay [9].

GGCTTC: the binding signal was 1.68 fold enrichment (6-mer frequency, TF over GST control) in assay [1]; 1.8 fold enrichment (6-mer frequency, TF over GST control) in assay [2]; 1.57 fold enrichment (6-mer frequency, TF over GST control) in assay [3]; 1.79 fold enrichment (6-mer frequency, TF over GST control) in assay [4]; 1.62 fold enrichment (6-mer frequency, TF over GST control) in [5]; 1.78 fold enrichment (6-mer frequency, TF over GST control) in assay [6]. The binding signal in assay [7] is 1.65 fold enrichment (6-mer frequency, TF over GST control); in assay [8], 1.78 fold enrichment (6-mer frequency, TF over GST control); in assay [9], 1.81 fold enrichment (6-mer frequency, TF over GST control).
